Among the data in PubChem BioAssay (EPA / NIEHS) are outcome and AC50 values, retold here.

Results filed as inconclusive are left out. Active and inactive are the calls of the source. Rule for the calls, unless noted: active = hit-call score of the fitted dose curve at least 0.9, where 1 is the maximum; inactive = score below 0.9.

What is called AC50 is the concentration at which the activity in the assay is half-maximal.

For test [1], the target named is human Vitamin D Receptor (VDR), VDR (gene 7421) (UniProt P11473). As to the kind of experiment: ATG_VDR_TRANS: Attagene TRANS-FACTORIAL HepG2 Assay for human Vitamin D Receptor (VDR) (AID 2283022; active = hit-call score of the fitted dose curve at least 0.9, where 1 is the maximum). In a few lines:
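Steps: transfect HepG2 with GAL4-UAS-driven reporter constructs; dose compounds 24 h; isolate RNA, reverse-transcribe, PCR-amplify with 6-FAM-labelled primer extension and HpaI digestion; quantify fragments by capillary electrophoresis relative to DMSO.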

A short description of test [2]: BSK_3C_SRB: Viability Assessment in the BioMAP Diversity Plus: 3C Assay (AID 2283023).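 Note: cells read 24 h after compound dosing; fitted both ways against DMSO so a hit may be signal rise or drop.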 Conditions: primary human endothelial cells (HUVEC). In a few lines:
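Absorbance at 560 nm of sulforhodamine B-stained (0.1%) total protein served as a cytotoxicity readout in human umbilical vein endothelial cells, 24 h after chemical treatment. Signal was fitted bidirectionally relative to DMSO.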

Read-out in test [3]: Matrix Metallopeptidase 1 (MMP1), MMP1 (gene 4312)
The test is described as follows: BSK_BE3C_MMP1: BioMAP Diversity Plus: BE3C Assay for Matrix Metallopeptidase 1 (MMP1) Biomarker Activity (AID 2283024). To be noted: primary human bronchial epithelial cells; actives raise or lower the signal. In a few lines: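 In this multiplexed primary-cell system, human bronchial epithelium received chemicals for 24 h before an ELISA for MMP1. Values reflect bidirectional fits normalised to the DMSO baseline.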

Test [4] is described as follows: BSK_3C_Vis: BioMAP Diversity Plus: 3C Assay for Morphology Visualization (AID 2283025).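 For AC50: light microscopy image of cell morphology used as background control.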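 Note: fitted both ways so gain or loss versus DMSO counts.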 To be noted: primary human endothelial cells (HUVEC). In a few lines: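 Light-microscopy morphology readout, 24 h exposure, human primary umbilical vein endothelium; analysed relative to DMSO with bidirectional fitting.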
Read-out in test [5]: Pselectin, SELP (gene 6403)
The test is described as follows: BSK_4H_Pselectin: BioMAP Diversity Plus: 4H Assay for Pselectin Biomarker Activity (AID 2283026). Conditions: primary human endothelial cells (HUVEC); actives raise or lower the signal. The essentials:
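Bidirectional fits against DMSO gave the endpoint. Cells: primary human umbilical vein endothelium, chemical-treated for 24 h before ELISA detection of P-selectin.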

Test [6] is described as follows: BSK_BE3C_SRB: Viability Assessment in the BioMAP Diversity Plus: BE3C Assay (AID 2283028).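 For AC50: fitted both ways so AC50 may mark signal gain or loss versus DMSO.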 Conditions: primary human bronchial epithelial cells. In a few lines:
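Cells (human bronchial epithelial, primary) are treated with chemicals, and after 24 h the parallel cultures are fixed in 10% TCA. These are then stained with 0.1% SRB and read at 560 nm. Gain or loss of signal is fitted relative to DMSO.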

Read-out in test [7]: Thrombomodulin, THBD (gene 7056)
As to the kind of experiment: BSK_3C_Thrombomodulin: BioMAP Diversity Plus: 3C Assay for Thrombomodulin Biomarker Activity (AID 2283029). To be noted: primary human endothelial cells (HUVEC); actives raise or lower the signal. The essentials:
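In a multiplexed primary-cell system, human umbilical vein endothelium received chemical and was assayed 24 h later for thrombomodulin by ELISA. Parallel cultures were SRB-stained (0.1% SRB after 10% TCA fixation, read at 560 nm) to flag cytotoxicity.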

Read-out in test [8]: Urokinase-type plasminogen activator receptor (uPAR), PLAUR (gene 5329)
As to the kind of experiment: BSK_4H_uPAR: BioMAP Diversity Plus: 4H Assay for Urokinase-type plasminogen activator receptor (uPAR) Biomarker Activity (AID 2283030). Conditions: primary human endothelial cells (HUVEC); actives raise or lower the signal. The essentials: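 Cell-surface uPAR ELISA signal, measured 24 h after dosing human umbilical vein endothelial cells, was analyzed with bidirectional fitting relative to DMSO. Parallel SRB staining of total protein tracked overt cytotoxicity.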

Read-out in test [9]: Vascular endothelial growth factor receptor 2 (Homo sapiens) (UniProt P35968)
As to the kind of experiment: BSK_4H_VEGFRII: BioMAP Diversity Plus: 4H Assay for Vascular endothelial growth factor receptor 2 (VEGFR2) Biomarker Activity (AID 2283031).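 For AC50: cell-surface VEGFR2 protein level quantified by ELISA.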 Conditions: primary human endothelial cells (HUVEC); actives raise or lower the signal. The essentials: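 ELISA read-out of VEGFRII in primary human umbilical vein endothelium, taken 24 h after chemical treatment. Responses are expressed relative to DMSO, with bidirectional fitting.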

Read-out in test [10]: Human Leukocyte Antigen - DR isotype (HLADR), HLA-DRA (gene 3122)
As to the kind of experiment: BSK_BE3C_HLADR: BioMAP Diversity Plus: BE3C Assay for Human Leukocyte Antigen - DR isotype (HLADR) Biomarker Activity (AID 2283032). Conditions: primary human bronchial epithelial cells; actives raise or lower the signal. In a few lines:
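BioMAP BE3C format: human bronchial epithelium, 24 h compound treatment, ELISA detection of HLA-DR, with bidirectional analysis relative to DMSO.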

Read-out in test [11]: Vascular cell adhesion molecule 1 (VCAM1), VCAM1 (gene 7412)
The test is described as follows: BSK_4H_VCAM1: BioMAP Diversity Plus: 4H Assay for Vascular cell adhesion molecule 1 (VCAM1) Biomarker Activity (AID 2283033).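 For outcome: cell-surface VCAM-1 protein measured by ELISA.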 To be noted: primary human endothelial cells (HUVEC); actives raise or lower the signal. In a few lines: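 In this human endothelial (HUVEC) system, biomarker ELISA was run 24 h after compound addition, and total protein in parallel wells was assessed by SRB at 560 nm; DMSO served as negative control.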

Read-out in test [12]: Interferon-gamma inducible Protein 10 (IP10), CXCL10 (gene 3627)
As to the kind of experiment: BSK_BE3C_IP10: BioMAP Diversity Plus: BE3C Assay for Interferon-gamma inducible Protein 10 (IP10) Biomarker Activity (AID 2283034). To be noted: primary human bronchial epithelial cells; actives raise or lower the signal. The essentials: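 BE3C cells (human bronchial epithelial, primary); 24 h exposure; ELISA for IP-10; DMSO-referenced bidirectional fit.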

Read-out in test [13]: Monokine induced gamma interferon (MIG), CXCL9 (gene 4283)
The test is described as follows: BSK_BE3C_MIG: BioMAP Diversity Plus: BE3C Assay for Monokine induced gamma interferon (MIG) Biomarker Activity (AID 2283035).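 For outcome: MIG protein measured by ELISA in BE3C cultures after 24 h of dosing.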 To be noted: primary human bronchial epithelial cells; actives raise or lower the signal. The essentials: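 hu bronchial epithelial 1° cells, 24 h cpd; MIG by ELISA; bidirectional fit, DMSO = baseline.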

Read-out in test [14]: Transforming growth factor beta 1 (TGFb1), TGFB1 (gene 7040)
The test is described as follows: BSK_BE3C_TGFb1: BioMAP Diversity Plus: BE3C Assay for Transforming growth factor beta 1 (TGFb1) Biomarker Activity (AID 2283036;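 for outcome: TGF-b1 protein level measured by ELISA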). Conditions: primary human bronchial epithelial cells; actives raise or lower the signal. In a few lines: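 TGF-b1 measured via ELISA, 24 h after chemical dosing of human bronchial epithelial cells (BE3C). Overt cytotoxicity assessed in parallel by SRB (0.1%, TCA-fixed, 560 nm); analysis bidirectional relative to DMSO.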

Read-out in test [15]: Plasminogen activator inhibitor-1 (PAI1), SERPINE1 (gene 5054)
The test is described as follows: BSK_BE3C_PAI1: BioMAP Diversity Plus: BE3C Assay for Plasminogen activator inhibitor-1 (PAI1) Biomarker Activity (AID 2283037). To be noted: primary human bronchial epithelial cells; actives raise or lower the signal. The essentials:
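In this multiplexed primary-cell system, bronchial epithelial cells receive test chemical and are sampled at 24 h. PAI-1 is read by ELISA, with DMSO serving as negative control for bidirectional fitting.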

Read-out in test [16]: urokinase plasminogen activator (uPA), PLAU (gene 5328)
As to the kind of experiment: BSK_BE3C_uPA: BioMAP Diversity Plus: BE3C Assay for urokinase plasminogen activator (uPA) Biomarker Activity (AID 2283038).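 For outcome: uPA protein level quantified by ELISA in cell cultures; uPA read one day after compound addition.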 Conditions: primary human bronchial epithelial cells; actives raise or lower the signal. The essentials: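 Bronchial epithelial cells (human, primary); chemical 24 h; uPA by ELISA; bidirectional fit vs DMSO. SRB (0.1%, after 10% TCA fixation, 560 nm) in parallel cultures for cytotoxicity.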

Read-out in test [17]: Urokinase-type plasminogen activator receptor (uPAR), PLAUR (gene 5329)
The test is described as follows: BSK_BE3C_uPAR: BioMAP Diversity Plus: BE3C Assay for Urokinase-type plasminogen activator receptor (uPAR) Biomarker Activity (AID 2283039).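 For outcome: cells exposed to compound for one day before measurement.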 Conditions: primary human bronchial epithelial cells; actives raise or lower the signal. The essentials:
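Chemically treated human bronchial epithelial cells (lung primary) are assayed for uPAR by ELISA after 24 h, with data fitted in both directions using DMSO as negative control.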

Read-out in test [18]: Interleukin-6 (IL6), IL6 (gene 3569)
As to the kind of experiment: BSK_CASM3C_IL6: BioMAP Diversity Plus: CASM3C Assay for Interleukin-6 (IL6) Biomarker Activity for (AID 2283040). Conditions: primary human coronary artery smooth muscle cells; actives raise or lower the signal.

Read-out in test [19]: Tissue plasminogen activator (tPA), PLAT (gene 5327)
The test is described as follows: BSK_BE3C_tPA: BioMAP Diversity Plus: BE3C Assay for Tissue plasminogen activator (tPA) Biomarker Activity (AID 2283041).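 For outcome: tPA level quantified by ELISA one day after compound addition.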 To be noted: primary human bronchial epithelial cells; actives raise or lower the signal. In a few lines:
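Using human lung primary bronchial epithelial cells, tPA was measured by ELISA 24 h after dosing; data fitted relative to DMSO.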

The nature of test [20]: BSK_4H_SRB: Viability Assessment in the BioMAP Diversity Plus: 4H Assay (AID 2283027).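 For AC50: curves fitted both ways versus DMSO so AC50 may be loss or gain.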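 Note: cells exposed to compound for 24 h before staining.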 To be noted: primary human endothelial cells (HUVEC). The essentials: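 Cytotoxicity readout: sulforhodamine B (0.1%) staining of total protein after 10% TCA fixation, measured at 560 nm in human umbilical vein endothelium at 24 h. DMSO set the baseline; fitting was bidirectional.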

Chain of human Vitamin D Receptor (VDR), VDR (gene 7421) (P11473 whole entry, looked up, the tested form may be a part): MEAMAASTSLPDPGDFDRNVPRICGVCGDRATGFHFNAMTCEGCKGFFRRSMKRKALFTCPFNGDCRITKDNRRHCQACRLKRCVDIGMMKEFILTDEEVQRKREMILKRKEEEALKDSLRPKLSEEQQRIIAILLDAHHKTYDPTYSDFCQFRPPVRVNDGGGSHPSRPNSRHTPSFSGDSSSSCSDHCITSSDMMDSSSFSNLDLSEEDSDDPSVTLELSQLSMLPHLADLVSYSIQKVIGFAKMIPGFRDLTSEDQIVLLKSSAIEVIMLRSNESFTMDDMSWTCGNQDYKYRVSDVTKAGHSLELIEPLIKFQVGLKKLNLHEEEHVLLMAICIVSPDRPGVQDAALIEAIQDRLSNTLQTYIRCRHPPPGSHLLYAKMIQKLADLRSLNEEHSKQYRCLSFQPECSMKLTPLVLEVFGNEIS

On to `CC(C)=CCC/C(C)=C/CO`, for which the compound was called inactive in test [1], in [2], in test [3], in [4], in test [5] and in test [6]. Besides, the result in test [7], in test [8], in test [9], in [10], in [11] and in test [12] was inactive. Further, the outcome in test [13], in test [14], in test [15], in [16], in test [17] and in test [18] was inactive. In test [19], the result was inactive.

For the compound `CCCC(=O)OCC`, the compound was called inactive in test [1], in test [2], in [3], in test [4], in [5] and in test [6]. For the same compound, the outcome in test [7], in test [8], in test [9], in [10], in [11] and in test [12] was inactive. For the same compound, the result in [13], in test [14], in [15], in [16], in test [17] and in test [18] was inactive.

Turning to `On1ccccc1=S`, the outcome in [1] was inactive. The AC50 in [2] was 29.7 µM (active); in [3], 10.9 µM (active); in test [4], 38.4 µM (active); in [5] it was 11.8 µM (active); in [20], 14.8 µM (active); in test [6] it was 9.28 µM (active). Further, the half-maximal activity concentration (AC50) in [7] was 5.96 µM (active); in test [8] it was 19.8 µM (active); in test [10], 3.31 µM (active); in test [11], 14.8 µM (active); in test [12], 3.8 µM (active); in [13], 5.25 µM (active). Further, the AC50 in test [14] was 5.47 µM (active); in [15], 3.45 µM (active); in [16], 5.4 µM (active); in test [17], 9.61 µM (active); in test [18], 32.2 µM (active).

In the case of `CCn1nc(Cc2ccccc2)cc1C1CCN(C[C@H]2C[C@H](N(C)[C@@H](C(=O)O)C(C)C)C[C@@H]2c2cccc(F)c2)CC1`, the outcome in test [1], in [2], in test [3], in test [4], in [5] and in test [20] was inactive. Also, the result in test [6], in [7], in test [8], in [9], in test [10] and in test [11] was inactive. Moreover, the outcome in [12], in test [13], in test [14], in [15], in test [16] and in test [17] was inactive. Further, the outcome in test [18] and in test [19] was inactive.

Regarding `CCOc1cccc(-n2cc(C(=O)N3CCN(c4cc(C(=O)O)c5ccccc5c4)CC3)nc2-c2ccc(C)cc2)c1`, the call in [1] and in [7] was inactive. The AC50 was 16.8 µM (active) in test [2]; 33.4 µM (active) in test [3]; 38 µM (active) in test [4]; 26.2 µM (active) in test [5]; 31.3 µM (active) in [6]; 12.7 µM (active) in test [8]. Besides, the half-maximal activity concentration (AC50) in test [9] was 18.2 µM (active); in test [10], 24.5 µM (active); in [11] it was 29.9 µM (active); in [12], 15 µM (active); in test [13] it was 32.6 µM (active); in test [14], 27.4 µM (active). Also, the concentration at half-maximal activity (AC50) in test [15] is 19.2 µM (active); in test [16], 16.8 µM (active); in test [17] it was 15.7 µM (active); in test [18], 30.3 µM (active); in test [19] it was 9.89 µM (active).

For `Oc1ccc2c(c1)-c1ccccc1C2`, the result in [1], in test [3], in [6], in [7], in [8] and in [9] was inactive. The outcome in test [10], in test [11], in test [12], in test [13], in test [14] and in test [15] was inactive. In addition, the outcome in [16], in test [17] and in test [18] was inactive. Further, the AC50 in test [2] was 19.6 µM (active); in [4], 39 µM (active).
